Where “and” joins values, the source holds several entries; their conditions need not be identical. Equal values may be shown once. Inconclusive results are not listed. A structure can be active in one record and inactive in another. Calls of active or inactive are those of the source. Unless noted, calls come from the whole dose curve; as a rule, active = well fitted curve in the direction sought with a large enough effect in the repeat runs; inconclusive = weak or mixed curves; inactive = no such curve, though single readings can be large; an effect the other way counts as inactive or inconclusive.
Assays:
[1] = molecular target: Estrogen receptor beta (Homo sapiens) (UniProt Q92731); experiment: qHTS assay to identify small molecule antagonists of the estrogen receptor beta (ER-beta) signaling pathway (AID 1259378; active = well fitted inhibition curve with a large enough effect in the signal ratio in the repeat runs, not every such curve was filed as active; the % refers to the signal ratio; note: potency is the fitted concentration of half-maximal effect)
How it was run: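 ER-beta-UAS-bla HEK293T (GripTite) cells in 2% charcoal-stripped FBS medium were preincubated 6 hr at 37C, dosed with compound, then stimulated with 1 nM E2 (final) for 16 hr; beta-lactamase reporter read by B/G FRET fluorescence after 2 hr substrate loading.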

[2] = qHTS assay to identify small molecule agonists of the androgen receptor (AR) signaling pathway in the presence of an antagonist - cell viability counter screen (AID 1259379);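 note: MDA-kb2 human breast cancer cells carrying an MMTV luciferase reporter; series mostly up to about 92 µM; nearly all actives have a fitted effect of over 25% in size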
How it was run: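 Cytotoxicity is assessed by CellTiter-Fluor in MDA-kb2 cells carrying an MMTV-driven luciferase reporter. Cells receive 3.0uM nilutamide plus compounds at 15 concentrations and incubate 16 hr at 37C without CO2 before fluorescence reading.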

[3] = qHTS assay to identify small molecule agonists of the estrogen receptor beta (ER-beta) signaling pathway - cell viability counter screen (AID 1259380); note: nearly all actives have a fitted effect of over 30% in size
How it was run: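 Cytotoxicity is measured in parallel with the reporter screen: after 16 hr compound exposure at 37C and a 2 hr LiveBLAzer step, CellTiter-Glo is added to the same ER-beta-UAS-bla HEK293T wells and luminescence read after 30 min.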

[4] = qHTS assay to identify small molecule antagonists of the estrogen receptor beta (ER-beta) signaling pathway - cell viability counter screen (AID 1259382); note: series mostly up to about 92 µM; nearly all actives have a fitted effect of over 55% in size
How it was run: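 Cytotoxicity counter screen multiplexed with the beta-lactamase antagonist assay: GripTite HEK293T ER-beta-bla cells were treated 16 hr with test chemicals in the presence of 1nM 17-beta-estradiol, and viability was measured by CellTiter-Glo.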

[5] = molecular target: Estrogen receptor (Homo sapiens) (UniProt P03372); experiment: qHTS assay to identify small molecule agonists of the estrogen receptor alpha (ER-alpha) signaling pathway in the presence of an antagonist (AID 1259383; calls by dose curve; note: top concentration of the series differs between compounds; nearly all actives have a fitted effect of over 15% in size)
How it was run: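 Agonist-mode confirmation in the presence of the ER antagonist ICI-182,780 at 10.0nM final. Breast-derived VM7Luc4E2 reporter cells were exposed to compounds for 22hr, and ERE-driven luciferase was quantified by luminescence.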

[6] = qHTS assay to identify small molecule agonists or antagonists of the thyroid stimulating hormone receptor (TSHR) signaling pathway - wild type cell line counter screen (AID 1259384; calls by dose curve)
How it was run: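 Wild-type HEK293 cells were plated 18 h at 37 C/5% CO2, pin-dosed with compound plus Ro20-1724 medium, held 30 min at room temperature, then given cAMP-d2 and anti-cAMP-cryptate; fluorescence was read after 1 h. Fifteen concentrations, triplicate.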

[7] = molecular target: Thyrotropin receptor (Homo sapiens) (UniProt P16473); experiment: qHTS assay to identify small molecule antagonists of the thyroid stimulating hormone receptor (TSHR) signaling pathway (AID 1259385; calls by dose curve; note: nearly all actives have a fitted effect of over 20% in size)
How it was run: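 TSHR-HEK293 cells were plated and held 18 h at 37C/5% CO2, then given compound plus Ro20-1724 and stimulated with TSH at 1.5 ng/mL final. After 30 min at room temperature, cAMP was detected with cAMP-d2/anti-cAMP-cryptate (1 h) by fluorescence.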

[8] = qHTS assay to identify small molecule agonists of the estrogen receptor alpha (ER-alpha) signaling pathway in the presence of an antagonist - cell viability counter screen (AID 1259386);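 note: cells exposed to compounds for 22 h at 37 °C before the viability read; nearly all actives have a fitted effect of over 30% in size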; note: potency is the fitted concentration of half-maximal effect
How it was run: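 Cytotoxicity was measured in parallel with the ERE-luciferase agonist screen, in the same wells. The cells were VM7Luc4E2, which endogenously express ER-alpha, and treatment was with compounds plus 10.0nM ICI-182,780 for 22hr.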

[9] = molecular target: Progesterone receptor (Homo sapiens) (UniProt P06401); experiment: qHTS assay to identify small molecule agonists of the progesterone receptor (PR) signaling pathway (AID 1346784; calls by dose curve; note: nearly all actives have a fitted effect of over 30% in size)
How it was run: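 Cells (PR-UAS-bla HEK 293T, GripTite) were plated in assay medium containing 2% charcoal-stripped FBS and incubated 6 hr. Test compounds in DMSO were added for 16 hr at 37C. FRET substrate was then loaded for 2 hr at room temperature before fluorescence reading.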

[10] = molecular target: Progesterone receptor (Homo sapiens) (UniProt P06401); experiment: qHTS assay to identify small molecule antagonists of the progesterone receptor (PR) signaling pathway (AID 1346795; active = well fitted inhibition curve with a large enough effect in the signal ratio in the repeat runs, not every such curve was filed as active; the % refers to the signal ratio)
How it was run: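 Antagonist mode: compounds tested against 1 nM (final) promegestone stimulation in HEK293T cells expressing PR-UAS-bla reporter, 16 hr at 37C, 5% CO2; beta-lactamase activity detected via B/G FRET substrate after 2 hr at room temperature.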

[11] = qHTS assay to identify small molecule antagonists of the progesterone receptor (PR) signaling pathway - cell viability counter screen (AID 1346798); note: series mostly up to about 92 µM; nearly all actives have a fitted effect of over 50% in size
How it was run: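 Counter screen for cytotoxicity: viability of PR-UAS-bla HEK293T cells was measured with CellTiter-Glo luminescence following 16 hr compound exposure in the presence of R5020.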

[12] = qHTS assay to identify small molecule agonists of the progesterone receptor (PR) signaling pathway - cell viability counter screen (AID 1346799; calls by dose curve; note: nearly all actives have a fitted effect of over 45% in size; note: potency is the fitted concentration of half-maximal effect)
How it was run: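 Cells (PR-UAS-bla HEK293T) are plated at 3,000/well in 2% charcoal-stripped FBS medium, rested 6 hr, dosed and incubated 16 hr at 37C. CellTiter-Glo is then added and luminescence measured after 30 min at room temperature.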

[13] = qHTS assay to identify small molecule antagonists of the TGF-beta/Smad signaling pathway - cell viability counter screen (AID 1346824); note: nearly all actives have a fitted effect of over 50% in size
How it was run: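 SBE-bla HEK 293T cells were plated overnight at 37 C, then given compounds in DMSO plus TGF-beta1 (added as 0.25 ng/mL solution) for 5 hr. After the bla read, CellTiter-Glo was added to the same wells and luminescence read after 30 min at room temperature.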

[14] = qHTS assay to identify small molecule agonists of the TGF-beta/Smad signaling pathway - cell viability counter screen (AID 1346829); note: top concentration of the series differs between compounds; nearly all actives have a fitted effect of over 45% in size
How it was run: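 CellTiter-Glo luminescence readout; SBE-bla HEK 293T cells, overnight plating, compound 5 hr at 37 C/5% CO2, then bla substrate 2 hr RT, then CellTiter-Glo 30 min RT.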

[15] = qHTS assay to identify small molecule agonists of the TGF-beta/Smad signaling pathway (AID 1346859; active = well fitted activation curve with a large enough effect in the signal ratio in the repeat runs, not every such curve was filed as active; the % refers to the signal ratio; note: series mostly up to about 77 µM)
How it was run: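 Reporter line: HEK 293T with stably integrated SBE-controlled beta-lactamase. Compound exposure lasts 5 hr at 37 C and 5% CO2; substrate loading follows for 2 hr at room temperature, with emission read at 460 and 530 nm.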

[16] = molecular target: Thyrotropin-releasing hormone receptor (Homo sapiens) (UniProt P34981); experiment: qHTS assay to identify small molecule agonists of the thyrotropin-releasing hormone receptor (TRHR) signaling pathway (AID 1346891; calls by dose curve;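 note: HEK293 cells expressing TRHR with calcium dye readout; series mostly up to about 58 µM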)
How it was run: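 Cells: TRHR-Hek293, seeded and incubated 18 h. Dye loading: 2 h at 37 °C. Compound added from DMSO stock by pin tool. Read-out: kinetic calcium fluorescence over 3 min.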

[17] = Human pregnane X receptor (PXR) small molecule agonists, qHTS cell viability counter screen (AID 1346977); note: nearly all actives have a fitted effect of over 50% in size
How it was run: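 Cytotoxicity counter screen run in the same wells as the PXR luciferase assay, using PXR-Luc HepG2 cells in charcoal-stripped serum medium. Viability: CellTiter-Fluor fluorescence after 24hr compound treatment.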

[18] = Caspase-3/7 induction in HepG2 cells by small molecules, qHTS assay (AID 1346978); note: nearly all actives have a fitted effect of over 15% in size; note: potency is the fitted concentration of half-maximal effect
How it was run: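 Wild-type HepG2 cells (2,000/well) were settled 5 h at 37 C, 5% CO2, then exposed to compounds in DMSO for 17 h. Caspase-3/7 activity was read by luminescence 30 min after adding Caspase-Glo 3/7 reagent at room temperature.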

[19] = molecular target: Androgen receptor (Homo sapiens) (UniProt P10275); experiment: qHTS assay to identify small molecule agonists of the androgen receptor (AR) signaling pathway in the presence of an antagonist (AID 1259381; calls by dose curve; note: nearly all actives have a fitted effect of over 15% in size)
How it was run: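 Agonist-mode confirmation screen: human MDA-kb2 cells stably expressing luciferase under an MMTV promoter bearing AR and GR response elements, co-treated with 3.0uM nilutamide (final). Luminescence measured after 16hr compound incubation.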

[20] = molecular target: Thyrotropin-releasing hormone receptor (Homo sapiens) (UniProt P34981); experiment: qHTS assay to identify small molecule antagonists of the thyrotropin-releasing hormone receptor (TRHR) signaling pathway (AID 1346877; active = well fitted inhibition curve with a large enough effect in the repeat runs, not every such curve was filed as active; note: series mostly up to about 51 µM)
How it was run: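 Antagonism is measured as suppression of the calcium response to 1 nM TRH in TRHR-HEK293 cells that have been dye-loaded for 2 h at 37 °C after overnight plating. Each compound is tested at 15 concentrations in triplicate.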

Measured: Potency

Chain of Estrogen receptor beta (Homo sapiens) (Q92731 whole entry, looked up): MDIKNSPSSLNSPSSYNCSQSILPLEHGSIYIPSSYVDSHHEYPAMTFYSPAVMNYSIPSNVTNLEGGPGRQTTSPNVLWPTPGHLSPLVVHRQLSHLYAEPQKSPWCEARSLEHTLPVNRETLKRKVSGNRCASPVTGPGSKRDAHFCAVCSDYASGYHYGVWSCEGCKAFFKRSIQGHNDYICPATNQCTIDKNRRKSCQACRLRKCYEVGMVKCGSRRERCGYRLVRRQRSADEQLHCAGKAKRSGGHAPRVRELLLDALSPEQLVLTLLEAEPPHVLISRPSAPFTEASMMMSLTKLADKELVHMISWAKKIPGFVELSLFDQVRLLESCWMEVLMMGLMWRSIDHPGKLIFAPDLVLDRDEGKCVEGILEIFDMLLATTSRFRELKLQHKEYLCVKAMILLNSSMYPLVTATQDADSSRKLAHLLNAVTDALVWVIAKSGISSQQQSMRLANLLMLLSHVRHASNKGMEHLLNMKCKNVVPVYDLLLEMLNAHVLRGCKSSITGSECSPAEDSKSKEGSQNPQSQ
Chain of Progesterone receptor (Homo sapiens) (P06401 whole entry, looked up): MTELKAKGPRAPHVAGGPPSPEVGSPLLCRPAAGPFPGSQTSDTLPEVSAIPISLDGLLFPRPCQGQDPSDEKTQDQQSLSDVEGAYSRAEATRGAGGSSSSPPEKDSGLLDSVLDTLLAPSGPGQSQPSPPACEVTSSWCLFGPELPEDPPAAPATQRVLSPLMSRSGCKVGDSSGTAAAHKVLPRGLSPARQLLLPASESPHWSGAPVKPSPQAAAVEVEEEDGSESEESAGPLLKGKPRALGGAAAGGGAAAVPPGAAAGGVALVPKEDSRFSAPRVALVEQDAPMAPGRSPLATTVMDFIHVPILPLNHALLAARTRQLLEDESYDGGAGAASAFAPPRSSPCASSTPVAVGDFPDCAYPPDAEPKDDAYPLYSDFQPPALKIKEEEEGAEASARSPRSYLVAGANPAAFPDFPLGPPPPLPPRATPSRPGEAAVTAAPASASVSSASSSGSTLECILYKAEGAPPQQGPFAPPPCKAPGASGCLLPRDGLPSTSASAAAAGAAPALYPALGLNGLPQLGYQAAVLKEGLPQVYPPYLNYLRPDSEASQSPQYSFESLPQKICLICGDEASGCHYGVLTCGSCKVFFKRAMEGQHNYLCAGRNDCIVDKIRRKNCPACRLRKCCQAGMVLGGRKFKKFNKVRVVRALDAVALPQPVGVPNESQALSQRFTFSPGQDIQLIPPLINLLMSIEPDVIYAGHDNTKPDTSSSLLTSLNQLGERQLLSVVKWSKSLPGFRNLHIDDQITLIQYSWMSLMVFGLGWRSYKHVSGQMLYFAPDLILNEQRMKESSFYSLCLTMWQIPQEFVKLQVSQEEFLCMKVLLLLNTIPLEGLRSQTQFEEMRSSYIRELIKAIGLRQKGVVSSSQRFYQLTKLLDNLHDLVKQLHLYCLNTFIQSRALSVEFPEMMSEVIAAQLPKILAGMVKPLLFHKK
Chain of Androgen receptor (Homo sapiens) (P10275 whole entry, looked up): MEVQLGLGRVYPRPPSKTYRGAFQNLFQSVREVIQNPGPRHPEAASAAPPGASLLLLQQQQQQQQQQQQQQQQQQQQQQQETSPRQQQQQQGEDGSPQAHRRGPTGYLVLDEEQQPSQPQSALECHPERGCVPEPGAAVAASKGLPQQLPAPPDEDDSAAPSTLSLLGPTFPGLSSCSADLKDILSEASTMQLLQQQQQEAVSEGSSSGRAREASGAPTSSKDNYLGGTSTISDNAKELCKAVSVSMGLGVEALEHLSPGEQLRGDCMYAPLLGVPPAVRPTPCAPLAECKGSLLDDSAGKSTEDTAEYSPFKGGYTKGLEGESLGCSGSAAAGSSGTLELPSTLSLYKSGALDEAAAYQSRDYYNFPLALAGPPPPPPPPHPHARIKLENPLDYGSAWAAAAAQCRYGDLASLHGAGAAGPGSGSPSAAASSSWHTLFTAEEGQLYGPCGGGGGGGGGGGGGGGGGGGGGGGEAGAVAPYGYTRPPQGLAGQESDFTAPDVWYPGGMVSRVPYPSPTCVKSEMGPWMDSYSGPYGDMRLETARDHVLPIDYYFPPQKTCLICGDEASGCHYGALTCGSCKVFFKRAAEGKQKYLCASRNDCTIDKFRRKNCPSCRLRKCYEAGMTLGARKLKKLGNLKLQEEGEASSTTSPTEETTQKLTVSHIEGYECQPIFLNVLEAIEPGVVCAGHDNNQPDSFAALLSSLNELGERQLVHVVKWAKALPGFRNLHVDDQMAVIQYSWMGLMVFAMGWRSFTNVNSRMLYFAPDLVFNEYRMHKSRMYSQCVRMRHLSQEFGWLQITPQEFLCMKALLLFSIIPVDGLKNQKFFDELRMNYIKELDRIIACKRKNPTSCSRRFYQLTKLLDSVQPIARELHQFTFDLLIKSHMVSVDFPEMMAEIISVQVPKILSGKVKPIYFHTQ
Chain of Thyrotropin-releasing hormone receptor (Homo sapiens) (P34981 whole entry, looked up): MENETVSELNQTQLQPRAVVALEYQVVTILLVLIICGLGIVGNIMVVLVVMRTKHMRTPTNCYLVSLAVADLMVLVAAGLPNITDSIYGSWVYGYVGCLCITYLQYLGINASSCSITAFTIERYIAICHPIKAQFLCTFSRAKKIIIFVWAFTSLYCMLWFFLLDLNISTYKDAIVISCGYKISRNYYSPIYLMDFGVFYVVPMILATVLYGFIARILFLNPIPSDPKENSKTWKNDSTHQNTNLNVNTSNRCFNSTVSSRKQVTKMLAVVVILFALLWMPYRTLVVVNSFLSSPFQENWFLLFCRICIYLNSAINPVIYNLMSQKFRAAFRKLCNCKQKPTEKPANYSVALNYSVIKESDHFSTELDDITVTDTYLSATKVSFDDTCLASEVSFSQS
Chain of Estrogen receptor (Homo sapiens) (P03372 whole entry, looked up): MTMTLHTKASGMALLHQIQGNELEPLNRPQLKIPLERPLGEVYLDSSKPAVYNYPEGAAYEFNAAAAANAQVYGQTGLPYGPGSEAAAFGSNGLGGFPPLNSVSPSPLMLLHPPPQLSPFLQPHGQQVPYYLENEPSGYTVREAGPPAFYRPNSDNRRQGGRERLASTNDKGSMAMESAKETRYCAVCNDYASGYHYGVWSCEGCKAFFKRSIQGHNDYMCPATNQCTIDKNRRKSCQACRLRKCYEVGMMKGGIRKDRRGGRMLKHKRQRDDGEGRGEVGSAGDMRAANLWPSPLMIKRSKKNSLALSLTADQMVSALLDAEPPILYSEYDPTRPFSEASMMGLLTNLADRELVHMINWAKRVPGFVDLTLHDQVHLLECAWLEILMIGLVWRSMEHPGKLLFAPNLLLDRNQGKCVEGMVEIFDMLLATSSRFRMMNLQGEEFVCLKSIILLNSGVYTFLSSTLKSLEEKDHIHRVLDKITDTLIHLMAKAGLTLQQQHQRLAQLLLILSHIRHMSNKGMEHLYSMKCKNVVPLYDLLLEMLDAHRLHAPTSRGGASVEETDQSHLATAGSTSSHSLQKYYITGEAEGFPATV
Chain of Thyrotropin receptor (Homo sapiens) (P16473 whole entry, looked up): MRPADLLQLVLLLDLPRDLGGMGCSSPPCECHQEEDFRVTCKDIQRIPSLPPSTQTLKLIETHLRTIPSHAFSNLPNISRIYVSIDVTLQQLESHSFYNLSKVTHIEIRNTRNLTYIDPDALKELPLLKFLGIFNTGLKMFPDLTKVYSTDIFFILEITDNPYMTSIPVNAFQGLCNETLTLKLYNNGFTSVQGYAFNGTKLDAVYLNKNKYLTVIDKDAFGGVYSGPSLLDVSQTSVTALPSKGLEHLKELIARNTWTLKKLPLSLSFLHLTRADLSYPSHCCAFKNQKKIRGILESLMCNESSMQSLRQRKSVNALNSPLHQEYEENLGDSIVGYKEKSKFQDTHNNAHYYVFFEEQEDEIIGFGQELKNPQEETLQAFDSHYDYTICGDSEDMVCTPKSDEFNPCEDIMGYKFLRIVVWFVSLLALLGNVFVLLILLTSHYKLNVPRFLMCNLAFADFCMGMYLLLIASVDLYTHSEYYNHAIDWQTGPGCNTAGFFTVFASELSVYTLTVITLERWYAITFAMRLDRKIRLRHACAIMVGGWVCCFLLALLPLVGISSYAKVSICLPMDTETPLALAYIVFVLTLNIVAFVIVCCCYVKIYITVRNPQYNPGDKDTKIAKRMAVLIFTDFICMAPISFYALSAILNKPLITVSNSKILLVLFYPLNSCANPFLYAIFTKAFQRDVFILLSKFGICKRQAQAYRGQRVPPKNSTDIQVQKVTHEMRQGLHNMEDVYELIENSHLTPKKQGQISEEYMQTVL

CC1(C)[C@@H]2CC[C@@]1(C)C(=O)C2
not listed: [19] | [20]
inactive: all other assays above

CCCN(CCC)S(=O)(=O)c1ccc(C(=O)O)cc1
not listed: [5] | [16]
inactive: all other assays above

CC(=O)Nc1nnc(S(N)(=O)=O)s1
not listed: [19] | [20]
inactive: all other assays above

NNC(=O)c1ccncc1
not listed: [16] | [19] | [20]
inactive: all other assays above

Cn1cc[nH]c1=S
43.2 µM (active) and inactive: [1] | [12]
not listed: [11] | [16] | [19] | [20]
inactive: all other assays above

O=c1cc[nH]c(=S)[nH]1
30.8 µM (active) and inactive: [18]
not listed: [16] | [19] | [20]
inactive: all other assays above

CCCCCCCCCCCCCCCC(=O)O
not listed: [5] | [16] | [19]
inactive: all other assays above

Cc1cc(=O)n(-c2ccccc2)n1C
not listed: [6] | [7] | [16] | [20]
inactive: all other assays above

O=C(O)CCCCCCCC(=O)O
not listed: [5] | [16] | [19]
inactive: all other assays above

OC(Cn1cncn1)(Cn1cncn1)c1ccc(F)cc1F
not listed: [16] | [18] | [19] | [20]
inactive: all other assays above

Cc1ccc(O)cc1
not listed: [5] | [16] | [17] | [20]
inactive: all other assays above

Cc1ccc(S(=O)(=O)NC(=O)NN2CCCCCC2)cc1
not listed: [16] | [19] | [20]
inactive: all other assays above

Nc1ccc(O)c(C(=O)O)c1
active: [8] 48.1 µM and 54.5 µM
not listed: [19] | [20]
inactive: all other assays above

NC(=O)c1ccccc1O
not listed: [16] | [19] | [20]
inactive: all other assays above

O=C(O)c1cccnc1
not listed: [5] | [19] | [20]
inactive: all other assays above

Cc1ccc(C)c(OCCCC(C)(C)C(=O)O)c1
not listed: [16] | [20]
inactive: all other assays above

From PubChem BioAssay (Tox21)
